# Results reported in PubChem BioAssay AID743279 (National Center for Advancing Translational Sciences (NCATS), 2014).
# Hit rate of the full screen: of about 360,000 compounds, about 17,000 (4.7%) were called active. Roughly 5% stayed inconclusive and do not appear here. Many of the other results were omitted from the sample, so actives are more common in it than they were. Unmarked numbers belong to inactive results. Rule as the data show it: active = activity change below about -50%; inconclusive = mostly about -30% to -49%; inactive = weaker than that.
# Test: qHTS for Inhibitors of Inflammasome Signaling: IL-1-beta AlphaLISA Primary Screen
# Settings: THP-1 LPS/ATP IL-1B secretion, 16 h, at 57.5 µM, active compounds read low
# Excerpt: Inflammasomes are a set of intracellular multi-protein complexes that enable autocatalytic activation of inflammatory caspases and drive the innate immune response to counter harmful agents. […] A qHTS assay, based on AlphaLISA technology, was developed to screen the Molecular Libraries Small Molecule Repository (MLSMR) to look for novel inflammasome inhibitors. The assay detects IL-1B using AlphaLISA anti-IL-1B acceptor and donor beads. A decreased emission signal, indicating reduced IL-1B secretion, is the desired outcome for this assay. NIH Chemical Genomics Center [NCGC] NIH Molecular Libraries Probe Centers Network [MLPCN] MLPCN Grant: MH095513 Assay Provider: Shyam Biswal Ph.D., Johns Hopkins University Immunity. 2012 Jul 27;37(1):85-95. PMID: 22819042 [2] Curr Pharm Des. 2012;18(16):2320-8. PMID: 22390695
# Three microliters containing 3000 THP-1 cells were dispensed into the wells of solid, white, tissue culture treated Greiner 1,536-well plates. Library compounds and positive control, Glyburide, were pin-transferred (23 nL) by a Kalypsys pin-tool equipped with a 1,536-pin array, resulting in final compound concentration ranges of 2.5 nM to 57.5 uM. After 1 hr of cell culture incubation (37 °C, 5% CO2), 1 microL of 1 microg/mL lipopolysaccharide (250 ng/mL, final) and 5 mM ATP (1.25 mM, final) were added to stimulate the cells. After 16 hr of cell culture incubation with the compounds, 1.5 uL of anti-IL-1B acceptor beads (6 ug/mL, final) and biotinylated antibody (0.6 nM, final) were added to the plate, followed by a 1 hr incubation at ambient temperature. To detect the secreted IL-1B, 1.5 uL of AlphaLISA SA-Donor beads (24 ug/mL, final) were added, followed by 30 min of incubation in the dark at ambient temperature. The AlphaLISA signal was read by a PerkinElmer EnVision plate reader with an ultrasensitive luminescence detector and 1536 Plate HTS AlphaScreen aperture (excitation of 680nm and emission of 615nm).
# % is scaled to controls: 0 for no effect and ±100 for the full control effect.
row,Structure (SMILES),activity change
1,COc1ccc(-c2nn(CCC#N)cc2C(=O)O)cc1,10.5%
2,O=c1c2ccccc2[nH]c(=S)n1-c1cccc(Cl)c1,25.2%
3,C[N+]12CN3CN(CN(C3)C1)C2,1.54%
4,CC12CCC(O)CC1CCC1C2CCC2(C)C(C(=O)CC(O)C(F)(F)F)CCC12 (configuration not stated),15.6%
5,CCOC(=O)CNC(=O)N1Cc2cc(N3CCCCC3)ccc2-n2nncc2C1,-5.99%
6,C[C@]12CC[C@H](O)C[C@H]1CC[C@@H]1C2CC[C@]2(C)[C@@H](C3=CC(=O)OC3)[C@@H](O)C[C@]12O (some centres not stated),-21.6%
7,COc1ccc(CCn2c(O)c(C=NCCCn3ccnc3)c(=O)[nH]c2=O)cc1OC,43.4%
8,CC(=O)C1(O)CCC2C3CCC4=C(Cl)C(=O)CCC4(C)C3CCC21C (configuration not stated),-20.8%
9,CC(=O)OC1C2(CC3N4C(=O)C5(CO)SSC4(CC31O)C(=O)N5C)OC(C)C(C)(C)C2=O (configuration not stated),-104% (active)
10,NCCc1ccc(S(=O)(=O)F)cc1,13%
11,O=C1/C(=C\c2ccc3c(c2)OCO3)N2CCC1CC2,-14.8%
12,CCC/C(=N\O)c1c[nH]c2ccccc12,23.8%
13,C[C@]12CCC3C(CC[C@H]4[C@H](O)[C@H](O)CC[C@]34C)C1CC[C@@H]2O (some centres not stated),38.5%
14,COC(=O)C1=C(c2ccc(OCc3ccccc3)cc2)C[C@@H]2CC[C@H]1N2C(=O)NCc1ccc(Cl)cc1,4.2%
15,CC1=C(C(=O)Nc2ccccc2)SCCO1,19.6%
16,COc1cc(C(=O)N2Cc3ccc(Br)cc3-n3nncc3C2)cc(OC)c1OC,-13.4%
17,c1ccc(N2Cc3ccccc3-n3nncc3C2)nc1,12.3%
18,O=C(C1CC(=O)N(C2CCCC2)C1)N1CCC2(CC1)OCCO2 (configuration not stated),13.5%
19,COC(=O)C1=C(c2ccc(F)cc2OCc2ccccc2)C[C@@H]2CC[C@H]1N2C(=O)NCc1ccc(Cl)cc1,-55.3% (active)
20,CC(C)c1ccc(OCC(=O)N2CCN(C)CC2)c(Br)c1,9.25%
21,COc1ccc(CNCCc2c[nH]c3ccccc23)cc1OC,-24.9%
22,COc1ccccc1NC(=O)N1C[C@@H]2C[C@@H](C1)c1cccc(=O)n1C2,1.98%
23,CC(Cc1ccccc1)NC=O (configuration not stated),16%

row,Structure (SMILES),activity change
1,CN1CCC(OC(=O)c2cccc(F)c2)CC1,-22%
2,O=C(NC1CCCCC1)N1Cc2cc(N3CCCCC3)ccc2-n2nncc2C1,-7.47%
3,CCC1(CC(C)c2ccccc2)C(=O)NC(=O)NC1=O (configuration not stated),-0.699%
4,COc1ccc(-c2nc(CS(=O)CC(=O)N3CCC4(CC3)OCCO4)c(C)o2)cc1 (configuration not stated),-1.15%
5,COC(=O)C1=C(c2ccc(OCc3ccccc3)cc2)C[C@@H]2CC[C@H]1N2C(=O)NCc1cccc(F)c1,-12.8%
6,Cc1nc2ccccc2c(=O)n1-c1ccc(Cl)cc1Cl,-2.71%
7,CCOC(=O)[C@]12Cc3cc(OC)ccc3[C@H]1N(C(C)C)C(=O)c1ccccc12,-125% (active)
8,CC1CCC(N(C)C2CCN(C)CC2)CC1 (configuration not stated),0%
9,CCNc1nc2[nH]c(=O)c3c(c2s1)OC(N)=C(C#N)C3c1cccs1 (configuration not stated),-64% (active)
10,c1ccc(C(CN2CCCCC2)c2ccccc2)cc1,-8.96%
11,COC(=O)C1=C(c2ccc(F)cc2OCc2ccccc2)C[C@@H]2CC[C@H]1N2C(=O)NCc1ccc(OC)c(OC)c1,-5.32%
12,COC(=O)[C@@H]1C(OC(=O)c2ccccc2)CC2CCC1N2C (some centres not stated),-10.2%
13,CN1CCN(/N=C/c2c[nH]c3ccccc23)CC1,7.92%
14,CC(=O)NCC1=C(c2ccc3ccccc3c2)C[C@@H]2CC[C@H]1N2Cc1ccco1,-3.75%
15,CCOC(=O)CC(SP1(=S)OCC2(CCCCO2)C(C2CCCCO2)O1)C(=O)OCC (configuration not stated),17.2%
16,CCOP(=S)(OCC)SCOC(=O)NCC(=O)OC,0.573%
17,Cc1ccc(-n2c(C)cc(/C=C3\C(=O)NC(=O)N(C)C3=O)c2C)cc1C,-4.58%
18,O=C1NC(=O)N(c2ccccc2)C(=O)/C1=C/c1ccc([N+](=O)[O-])s1,-11.6%
19,ClC(Cl)(Cl)c1ccccc1,-9.44%
20,CC(CC(C#N)(c1ccccc1)c1ccccc1)N1CCCCC1 (configuration not stated),-2.29%
21,CN(C)c1ccc(/C=C2\CC3C4CC=C5CC(O)CCC5(C)C4CCC3(C)C2=O)cc1 (configuration not stated),0.523%
22,CCOC(=O)c1cccc(C2=C(CNC(=O)c3ccncc3)[C@H]3CC[C@@H](C2)N3Cc2ccccc2)c1,41.7%
23,O=P(OC1=CCCCC1)(c1ccccc1)c1ccccc1,-4.62%

row,Structure (SMILES),activity change
1,COCc1cc(OC(=O)N(C)C)nc(-c2ccc(C)c(Cl)c2)n1,-2.68%
2,CCn1cc(CN2CCCC(C(=O)c3cccc(C(F)(F)F)c3)C2)cn1 (configuration not stated),10.1%
3,CC1CC=CCC12C(=O)NC(=S)NC2=O (configuration not stated),5.3%
4,COc1ccc2c(c1)NP(=S)(c1ccccc1)N2 (configuration not stated),-12.5%
5,COc1ccc(-n2nnnc2C(c2cccc3ccccc23)N2CCC(n3c(=O)[nH]c4ccccc43)CC2)cc1 (configuration not stated),-8.75%
6,C[C@@]1([C@@H](NP(=O)(c2ccccc2)c2ccccc2)c2ccccc2)C[C@H]1CCO,-4.2%
7,CC1(C)Cc2c(C#N)c(N3CCNCC3)nc(-c3ccco3)c2CS1,-50.4% (active)
8,Cc1ccnc(-n2c(C)cc(/C=C3\C(=O)NC(=S)N(C)C3=O)c2C)c1,-79.4% (active)
9,COc1ccc(C2C=C(C)Oc3c2c(=O)oc2ccccc32)cc1OC (configuration not stated),7.28%
10,COc1cccc(C(c2nnnn2-c2ccc3c(c2)OCCO3)N2CCC3(CC2)C(=O)NCN3c2ccccc2)c1OC (configuration not stated),-6.07%
11,CN(C)CC1Oc2ccccc2OC1(O)c1ccccc1 (configuration not stated),-101% (active)
12,CCOc1ccc(C2SCC(=O)Nc3c2c(C)nn3C2CCOC(C)(C)C2)cc1 (configuration not stated),13.7%
13,COc1cc(-n2c(=S)[nH]c3ccc(C)cc3c2=O)c(Cl)cc1Cl,71.7%
14,O=c1c2ccccc2nc(/C=C/c2ccc(F)cc2)n1-c1ccccc1O,-94.1% (active)
15,O=C1C2CCN(CC2)C1(CO)CO,-9.66%
16,O=C(COC(=O)c1ccccc1)Nc1ccc(Cl)cc1C(=O)c1ccccc1,15.9%
17,CC1=C(C(=O)Nc2ccccc2)S(=O)(=O)CCO1,-86.7% (active)
18,Cc1ccc(OC(=O)N(C)C[C@@H]2OCc3cnnn3CCCC(=O)N([C@H](C)CO)C[C@@H]2C)cc1,37.1%
19,CCCCCCCCCCCCn1ccc(=N)cc1,-100% (active)
20,COC(=O)C[C@H]1CC[C@H]2NC[C@@H](O)COC[C@@H]2O1,0%
21,CC(C)c1ccc(OCC(=O)N2CCCN(C)CC2)cc1,-17.5%
22,CCOC(=O)C1(c2ccccc2)CCN(CC(O)c2ccc(NC(C)=O)cc2)CC1 (configuration not stated),-10.2%
23,Clc1ccc2nc3c(c(-c4ccccc4)c2c1)CNCC3,-57% (active)

row,Structure (SMILES),activity change
1,Cn1c(O)c(C(=Nc2ccc(F)cc2)c2ccccc2)c(=O)n(C)c1=O,3%
2,CC(C)CN1Cc2cc(N3CCCCC3)ccc2-n2nncc2C1,-4.66%
3,COc1ccc(Br)cc1CNCCc1cccc(Cl)c1,-72.2% (active)
4,Cc1cc(-c2ccc(N)c(C)c2)ccc1N,-12.1%
5,CNC(=O)N(C)c1nnc(C(C)(C)C)s1,17.7%
6,CCOc1ccc(-c2cc(C)[n+](CCN(CC)CC)c(-c3ccc(OCC)cc3)c2)cc1,-82.5% (active)
7,C[C@]12CCC3C(CC[C@H]4C[C@@H](O)CC[C@]34C)C1C[C@@H](O)[C@H]2O (some centres not stated),24.7%
8,CC(c1ccccc1)(c1ccccc1)c1ccncc1,-63.6% (active)
9,Cc1ccc(C(C)C)c(OCC(=O)N2CCN(CC(=O)N3CCOCC3)CC2)c1,-9.54%
10,O=C(CCNS(=O)(=O)c1ccccc1)Nc1ccc(Cl)cc1C(=O)c1ccccc1,-63% (active)
11,COc1cccc(N2C(=O)NC(=O)/C(=C\c3ccc([N+](=O)[O-])s3)C2=O)c1,-0.584%
12,c1cc2c(c(NC3=NCCCS3)c1)CCCC2,-2.25%
13,O=c1c2ccccc2nc(-c2ccccc2)n1-c1ccccn1,17.2%
14,Cc1ncoc1C(=O)NCC1=C(c2cccc3ccccc23)C[C@@H]2CC[C@H]1N2Cc1ccco1,-7.11%
15,O=C(c1ccccc1[N+](=O)[O-])N1CCC2(CC1)OCCO2,-4.53%
16,Cn1cc(C(=O)OCC(=O)N2CCCC2)c2ccccc21,-12.4%
17,CC(C)(C)[C@]1(O)C[C@@H]2OC(=O)C[C@@]23C(=O)O[C@@H]2OC(=O)[C@H](O)[C@]213,-4.02%
18,CC(Cc1ccccc1)NCCC(c1ccccc1)c1ccccc1 (configuration not stated),-64.4% (active)
19,CC=C(C)C(=O)OC1CCN2CC=C(COC(=O)C(O)(C(C)OC)C(C)(C)O)C12 (configuration not stated),12.9%
20,CCC(=O)c1ccc(OCC(=O)N2CCN(CC(=O)Nc3ccc(C)cc3)CC2)cc1,14.3%
21,CC1=CC(=Cc2sc3ccccc3[n+]2C)C=C(C)O1,-51.7% (active)
22,CC1C2Cn3c(nc4ccccc43)C1N(C)O2 (configuration not stated),32.4%
23,CC12CCC3C(CCC4CC(=O)CCC43C)C1CC(=NO)C2=O (configuration not stated),-101% (active)
